In PubChem BioAssay AID602449 (Sanford-Burnham Center for Chemical Genomics, 2012):
Among all 360,000 compounds or so, about 5,000 (1.4%) were called active. What follows is part of a selection rich in actives, with near analogues and random picks from the rest. Values without a mark were called inactive.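 The calls were made as follows: active = inhibition of 50% or more, scaled per plate between neutral and stimulator controls; inactive = the rest.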

Experiment: blockers of Ca2+-induced mitochondrial swelling – biochemical, isolated mouse mitochondria, absorbance, primary screen (AID 602449);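 also: 0% = DMSO wells given calcium and 100% = 1 mM EGTA wells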
Settings: 30 min, at 10 µM, active compounds read high

SMILES	inhibition
Cc1ccc(C)c(OCCC(=O)OCC(=O)N2CCN(c3ccccc3)CC2)c1	-0.6%
O=C(Cn1nnc2ccccc2c1=O)NCc1ccc(Cl)cc1	-0.4%
NC[C@H](Cc1ccccc1)NCCc1cc(C(F)(F)F)cc(C(F)(F)F)c1	88.5% (active)
CCn1cc(CN2CCC(C(=O)Nc3cccc(-c4cccc(Cl)c4)c3)CC2)c(C)n1	0.6%
O=C(Nc1cccc(Br)c1)C1CC(=O)N(C2CCCC2)C1 (configuration not stated)	-0.1%
COc1ccc(Br)cc1C(=O)NC(=S)Nc1cc(-c2nc3ccccc3[nH]2)ccc1C	70.7% (active)
CC1=NN(/C(=N\c2nnc(C)s2)Nc2ccccc2)[C@H](c2ccc(C)cc2)S1	0.1%
N#Cc1c(NC(=O)CCCl)sc2c1CCCCC2	0.2%
Fc1ccc(N2N=C(c3cccs3)CC2c2ccco2)c(F)c1 (configuration not stated)	57.7% (active)
S=C(NCc1cccs1)Nc1ccc(Cl)cc1	23.7%
CC(C)=CC(=O)Nc1nnc(-c2ccc(F)cc2)s1	-0.8%
O=C(COC(=O)c1ccccc1NC(=O)c1ccco1)Nc1ccc2c(c1)OC(F)(F)O2	60.9% (active)
COc1ccc(C(=O)OCC(=O)Nc2cccc(C(C)=O)c2)cc1OC	-2%
O=C(Cc1ccccc1)N1CCN(S(=O)(=O)c2ccc([N+](=O)[O-])cc2)CC1	-3.8%
O=C1CSc2ccc(S(=O)(=O)NCc3ccccc3)cc2N1	-1.3%
O=C(c1cc(-c2cccc(O)c2)on1)N1CCc2ccccc2C1	59.3% (active)
CCO[C@H]1OC(C(=O)O)=C[C@@H](C2CCCCC2)[C@@H]1CCCO	-1.5%
CC(=O)c1cccc(OCc2cc(C(=O)NC(C)Cc3cccnc3)no2)c1 (configuration not stated)	0%
COC(=O)[C@]1(S(=O)(=O)c2ccccc2)C[C@@H]2ON=C(c3ccc(OC)cc3)[C@@H]2C1	1%
CC(C)(CCl)C(=O)Nc1ccc(Sc2ccc(F)cc2)cc1	73.1% (active)
C=CCN(CC=C)S(=O)(=O)c1ccc(C(=O)Nc2nc3c(s2)CCc2ccccc2-3)cc1	-1.2%
CCOc1ccc(NC(=O)c2ccc(NC(=O)COC(=O)c3ccc(NC(=O)CC#N)cc3)cc2)cc1	0.5%
O=C(OCC(=O)N1CCCCCC1)c1cccc(Cl)c1Cl	3.6%

SMILES	inhibition
CCOC(=O)c1ccc(NC(=O)CCn2c(=O)oc3ccccc32)cc1	0.1%
O=C(NNC(=O)c1ccc(-c2ccccc2)cc1)Nc1ccccc1	2.8%
O=C(CN(c1cccc(Cl)c1)S(=O)(=O)c1ccccc1)NN=C1CCCC1	0.3%
CCCc1cc(=S)n2c([nH]c3ccccc32)c1C#N	94.4% (active)
N#Cc1c(NC(=O)CCCN2C(=O)c3ccccc3C2=O)oc(-c2ccccc2)c1-c1ccccc1	-0.2%
COc1ccccc1Nc1ncc(C(C)=O)c(C)n1	-2.1%
Cc1ccc(N(Cc2cc(=O)[nH]c3ccccc23)C(=O)CCl)cc1	-0.5%
COc1ccc(C)cc1Nc1n[n+](-c2ccccc2)c(-c2cccc(Cl)c2Cl)s1	1.4%
O=C(CCl)Nc1ccc(Sc2ccc(NC(=O)CCl)cc2)cc1	6%
COc1ccc(C(O)c2nc(-c3ccc4c(c3)OCO4)cs2)cc1 (configuration not stated)	2.5%
CC(C)c1ccccc1OCC(O)CN(CC(O)COc1cccc2ccccc12)C(C)C (configuration not stated)	61.5% (active)
N#C[C@]1(S(=O)(=O)c2ccccc2)C[C@@H]2ON=C(c3cccc(Br)c3)[C@@H]2C1	72.4% (active)
COc1cc(CNCc2ccc(OC)c3ccccc23)cc(OC)c1OC	90.9% (active)
S=C(Nc1cccc(Cl)c1)Nc1ccc2cn[nH]c2c1	55% (active)
CSc1nsc(NC(=O)Nc2ccccc2)n1	85.4% (active)
O=C(NCc1ccccn1)c1cnc2sccn2c1=O	-2.8%
CCN1C(=O)[C@@H]2[C@@H](c3ccc(-c4cccc(Cl)c4)cc3)N3CCC[C@@]3(C(=O)OC)[C@@H]2C1=O	-1%
CCCc1nc(N)nc2c1C(=O)CC(C)(C)C2	-2.5%
Cc1cc(C)cc(OCC(=O)Nc2ccc(S(=O)(=O)Nc3ccccn3)cc2)c1	3.7%
O=C(CSCc1ccc(Br)cc1)Nc1ccc(S(=O)(=O)N2CCCCCC2)cc1	58.6% (active)
CCC(=O)OCc1c(C(F)(F)F)nn(C)c1Oc1cccc(C(F)(F)F)c1	1.5%
Cc1nc(-c2ccc(F)cc2)c(CC(=O)Nc2cc(S(=O)(=O)N3CCCCC3)ccc2C)s1	-0.4%
COc1ccc(OCCNS(=O)(=O)Cc2ccccc2)cc1	0.9%

SMILES	inhibition
Cc1cc(C)c(NC(=O)C[N+](C)(C)CC(O)COc2cccc3ccccc23)c(C)c1 (configuration not stated)	80.5% (active)
CCSc1nsc(NC(=O)Nc2cccc(C(C)=O)c2)n1	87.2% (active)
O=c1c2cc(Br)ccc2nc(-c2cccc(Cl)c2)n1O	0.6%
O=C1CSC(=S)N1c1ccc(Cl)c(Cl)c1	2.2%
O=C1CCC(C(=O)N2CCCCO2)CN1Cc1cccc(C(F)(F)F)c1 (configuration not stated)	0.5%
COC(=O)Nc1nc2ccc(Sc3ccccc3)cc2[nH]1	1.2%
Cc1ccc(C(=O)c2ccc(N3CCN(C)CC3)c([N+](=O)[O-])c2)cc1	0.6%
CCCCCc1c(Cc2ccccc2)ncn1CCc1ccccc1OC	85.6% (active)
CCN(CC)S(=O)(=O)c1ccc(N2CCCC2)c(NS(=O)(=O)c2cccs2)c1	-2.4%
CC(=O)N1CCC(N(C(=O)Nc2ccc(Cl)cc2)C(C)C)CC1	2.8%
Cc1cccc(OCCNC(=O)CSc2ccc(C(F)(F)F)cc2[N+](=O)[O-])c1	80.1% (active)
COc1ccc(NS(=O)(=O)c2ccc(NC(=O)c3ccc(N(C)S(C)(=O)=O)cc3)cc2)cc1	21.3%
CCOC(=O)c1cc2cc(-c3c(C(=O)OCC)oc4cc(O)cc(O)c4c3=O)ccc2o1	50.9% (active)
O=C(Nc1ccccc1F)C1C2C=CC3(O2)C1C(=O)N(c1cccnc1)C3C(=O)NC1CCCCC1 (configuration not stated)	1.6%
COc1cccc(NC(=O)Cn2cnc3sc(C)c(S(=O)(=O)N4CCN(C)CC4)c3c2=O)c1	0.8%
CCOC(=O)CNC(=O)CSc1ncccc1-c1nc2ccccc2[nH]1	0%
Cc1cc([N+](=O)[O-])c(NC2CCCCC2)c([N+](=O)[O-])c1	0.6%
COc1ccc(S(=O)(=O)N[C@@H]2C=C[C@@H](CC(=O)N3CCc4ccccc4C3)O[C@@H]2CO)cc1	0.4%
COc1cc(OC)c(C(=O)NNC(=O)c2ccccc2-n2cccc2)cc1OC	-0.2%
CCc1noc(C)c1C(=O)Oc1ccc(N(C)S(=O)(=O)c2ccc(C)c(C)c2)cc1	0.2%
CCOC(=O)C1CCN(C(=O)Cc2c(C(=O)O)[nH]c3ccccc23)CC1	0.3%
COc1ccc(Br)cc1C(=O)Nc1cccc(C)c1C	-1.2%
CN(C)Cc1ccccc1C1(O)c2ccccc2CSc2ccccc21 (configuration not stated)	52.8% (active)

SMILES	inhibition
COc1ccc(C(=O)COC(=O)CN2C(=O)C3CC=CCC3C2=O)c(OC)c1 (configuration not stated)	-2.3%
O=C(O)C(CCc1ccccn1)c1ccccc1 (configuration not stated)	0.6%
O=[N+]([O-])c1cccc(C=NN=Cc2ccccc2O)c1	2.1%
COc1cc(S(=O)(=O)Nc2ncn[nH]2)ccc1Cl	-1.7%
Cc1cccc(NS(=O)(=O)c2ccc([N+](=O)[O-])cc2)n1	0.2%
CC1=C(C/C=C(\C)CCCC(C)CCCC(C)CCCC(C)C)C(=O)c2ccccc2C1=O (configuration not stated)	-2.2%
O=C(Nc1nnc(SCc2c(Cl)cccc2Cl)s1)C1CCCO1 (configuration not stated)	-1.4%
Cc1cc(C)c2nc(NC(=O)C3CCCO3)sc2c1 (configuration not stated)	-9.1%
Cc1ccc(C(=O)OCC(=O)NC2CCCCCCC2)cc1C	-1.2%
COc1ccc(CC(=O)N[C@@H](CCSC)c2nc3ccccc3[nH]2)cc1	-1.3%
O=[N+]([O-])c1c(NCCO)cc(Sc2nc3ccccc3s2)c2nonc12	4.8%
O=S(=O)(NCCCc1ccccc1)c1ccc(Br)cc1	13.4%
CCCCN(CCCC)CCC(O)c1cc2c(Cl)cc(Cl)cc2c2cc(C(F)(F)F)ccc12 (configuration not stated)	112% (active)
CCCCNC(=O)CSc1nc2ccc(NC(=O)CSc3nnc(N)s3)cc2s1	15.3%
CCn1cc(CN2CCC(C(=O)Nc3cccc(-c4cccc(Cl)c4)c3)CC2)cn1	-0.3%
Cc1nn(-c2ccccc2)c2sc(C(=O)N(Cc3ccco3)C(C)C(=O)NC(C)(C)C)cc12 (configuration not stated)	-3.6%
CCOC(=O)/C(N=Nc1cc(C(=O)O)cc(C(=O)O)c1)=C(\O)CCl	-2.4%
COc1cc(SC)ccc1C(=O)Nc1nc(C)cs1	0.2%
Cc1occc1-c1nnc(SCC(=O)NC2(C#N)CCCC2)n1C	-0.8%
CCc1nc2c(OCc3ccc(F)c(F)c3)cccn2c1N(C)C(=O)c1ccco1	-2.8%
Cc1cc(C(=O)NC2CC(C)(C)Cc3c2cnn3-c2ccccc2)n[nH]1 (configuration not stated)	-0.7%
CN(NS(=O)(=O)c1cccs1)c1ncc(C(F)(F)F)cc1Cl	2.5%
COc1ccccc1CNC(=O)CCCNS(=O)(=O)c1cccc2nsnc12	-0.6%
